Most compounds without a hit are left out; they make up all but 1.4% or so of the library.
hERG WT inh = qHTS for Inhibitors of KCHN2 3.1: Wildtype qHTS; Voltage-gated inwardly rectifying potassium channel KCNH2 (Homo sapiens), Q12809; U2OS, BacMam KCNH2, thallium flux FluxOr; active compounds read low; activity change, % at 1.84 µM; 340,000 tested, 0.37% active;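 active = maximum activity change below -70%; inconclusive = maximum activity change between -70% and -50%; inactive = maximum activity change above -50%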
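U2OS cells were transduced with wild-type KCNH2 virus (2.03 x 10^8 / mL) for 4 h at room temperature, then cultured overnight at 37 C. Thallium flux was read with FluxOr dye. Rate constants were normalized to DMSO controls.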
RXFP1 agonist = qHTS Assay for Agonists of the Relaxin Receptor RXFP1. Relaxin receptor 1 (Homo sapiens), Q9HBX9. HEK293T-RXFP1 cAMP TR-FRET, 30 min; response scale: percent of porcine relaxin response, buffer zero. Potency, µM (series often up to 57.5 µM), actives largely listed as activators. 370,000 tested, 0.3% active. AID 2676, 2010; note: nearly all actives have a fitted effect of over 60% in size
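HEK293T cells stably expressing RXFP1 were pretreated with the PDE4 inhibitor Ro 20174, exposed to compounds for 30 min at 37C, lysed, and cAMP was read by TR-FRET. Data normalized to buffer (basal) and 29 nM porcine relaxin (100%).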
RXFP1 antag = qHTS Assay for Antagonists of the Relaxin Receptor RXFP1; HEK293-RXFP1, relaxin-stimulated cAMP HTRF, 30 min; active compounds read low; activity change, negative = inhibition, % at 57.5 µM; 350,000 tested, 0.59% active; AID 1259400, 2018;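 active = activity change of -60% or lower, but not beyond a set lower limit; inconclusive = change between -60% and -40%, or beyond the set limit; inactive = change above -40%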
KCNH2 3.1 inh = qHTS for Inhibitors of KCHN2 3.1: Mutant qHTS; activity change, % (tested at about 1.8 µM); 340,000 tested, 0.95% active; Potassium voltage-gated channel subfamily H member 2, brain isoform KCNH2 3.1 (human); U2OS KCNH2 3.1, thallium flux FluxOr; active compounds read low;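 active = maximum activity change below -70%; inconclusive = maximum activity change from -70% to -50%; inactive = maximum activity change above -50%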;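 note: thallium influx rate constant from kinetic fluorescence after stimulation buffer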
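Normalized rate constant (relative to positive and negative DMSO controls) derived from a 2 min kinetic fluorescence read after stimulation; U2OS cells expressing the 3.1 isoform via virus at 1.77 x 10^8 /mL.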
GRP78 ERSR act = qHTS for Inducers of the Endoplasmic Reticulum Stress Response (ERSR) in Human Glioma: qHTS. U87-MG GRP78 promoter luciferase reporter, 16 h. Potency, µM, hits mostly activators. 420,000 tested, 0.02% active; note: series mostly up to about 76 µM; nearly all actives have a fitted effect of over 35% in size
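ERSR induction read as luciferase luminescence (Bright-Glo, 10 min at room temperature) in stably transfected human U87-MG glioma cells exposed to compounds for 16 h, using GRP78 as sensor.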
PTHR1 agonist = qHTS for PTHR1 Agonists: Primary Screen. Parathyroid hormone/parathyroid hormone-related peptide receptor (Homo sapiens), Q03431. HEK293 GP2 PTHR1 cells, GloSensor cAMP luminescence, 1 h. Potency, µM (titrated, usually from 115 µM), usual class: activators. 410,000 tested, 0.075% active. AID 743266, 2014; note: nearly all actives have a fitted effect of over 55% in size
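HEK-293-derived GP2 cells expressing PTHR1 and a GloSensor cAMP reporter, 3,000/well, plated overnight, given luciferin plus IBMX (each 0.5 mM as added) for 1 h at 37 °C, then compound for 1 h at 37 °C. Luminescence was read after 15 min at room temperature.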
A number is an active result; i = inactive; ? = inconclusive; nt = no result given. Unless noted, calls come from the whole dose curve; as a rule, active = well fitted curve in the direction sought with a large enough effect; inconclusive = small, poorly fitted or top-dose-only effect, or another doubt; inactive = no such curve, though single readings can be large; an effect the other way counts as inactive or inconclusive.

SMILES | hERG WT inh | RXFP1 agonist | RXFP1 antag | KCNH2 3.1 inh | GRP78 ERSR act | PTHR1 agonist
O=[N+]([O-])c1ccc2c(c1)C(N1CCN(CCO)CC1)Cc1ccc(F)cc1S2 (stereo unspecified) | nt | nt | nt | nt | i | i
C=C(C)COc1ccc(-c2[nH]ncc2-c2ccc(OC)c(OC)c2)c(O)c1 | i | i | -78 | i | i | i
CCn1c(NCc2ccccc2NS(=O)(=O)c2ccc(C)cc2)nc2ccccc21 | i | i | i | i | i | i
Cc1ccc(CNC(=O)CC2(CC3=NS(=O)(=O)c4ccccc4N3)CCCC2)cc1 | i | i | nt | -85 | i | i
O=C(N/N=C/c1ccccn1)c1cc(C2CC2)[nH]n1 | i | i | i | -91.7 | i | i
COc1ccc(CN2CCCC(C(=O)N(C)Cc3ccccc3)C2)cc1OC (stereo unspecified) | i | i | i | -75 | i | i
COc1ccccc1C(=O)Nc1ccc2oc(-c3cccc4c(Br)cccc34)nc2c1 | nt | 10µM | i | nt | i | i
COc1ccc(Cl)cc1NCc1nnc2n1CCCCC2 | nt | i | nt | nt | i | i
CCOc1cc(CNCCO)cc(Br)c1OCc1ccccc1Cl | i | i | -74 | i | i | i
CCCCNC(=S)N(Cc1c(C)noc1C)c1ccccc1 | i | i | i | -117 | i | i
O=C(C[n+]1ccc(C(=O)NCc2ccccc2)cc1)c1ccc(F)cc1 | nt | nt | nt | nt | nt | i
CC(C)(O)C#Cc1ccc(C(=O)NC2CCCCC2)s1 | i | i | i | -80.8 | i | i
Cc1cc(NC(=O)Cn2ccsc2=N)c([N+](=O)[O-])cc1C | i | i | i | i | i | i
Cc1cc(Br)c2[nH]cc(CCNC(=O)c3ccco3)c2c1 | i | i | -88 | i | i | i
CC(=O)Nc1ccc(N2C(=O)c3ccc(S(=O)(=O)c4ccc(C(=O)O)cc4)cc3C2=O)cc1 | -168 | i | i | i | i | i
COc1ccc(/C(C)=N/NC(=S)NCCc2ccccc2)c(O)c1 | i | i | -62 | i | i | i
O=C(N[C@@H]1C/C=C\C[C@H](CC(=O)N(CCO)Cc2ccccc2)C(=O)NC[C@@H](c2ccccc2)OC1=O)OCC1c2ccccc2-c2ccccc21 | i | nt | nt | i | i | i
S=C(Nc1ccc(Br)cc1Cl)N1CCCC1 | i | i | i | i | i | i
C=CCc1ccc(OCC(O)COc2ccc(CC=C)cc2OC)c(OC)c1 | i | i | -69 | i | i | i
O=C(C=Cc1ccccn1)c1ccccc1 | i | nt | -65 | i | i | i
Cc1noc(C)c1CSc1nc2sc3c(c2c(=O)n1C)CCCC3 | i | i | i | -102 | i | i
O=C(CN1CCN(S(=O)(=O)c2ccc(Br)cc2)CC1)Nc1ccc(F)cc1 | i | i | i | i | i | i
COc1ccccc1/C=C/CN1CCCC(CO)(Cc2cccc(Cl)c2)C1 (stereo unspecified) | i | i | ? | i | i | i
O=C(C1CCCN(S(=O)(=O)c2cccc3nonc23)C1)N1CCN(c2cccc(Cl)c2)CC1 (stereo unspecified) | i | i | i | i | i | i
CCC(=O)N(Cc1cc2c(C)cc(C)cc2[nH]c1=O)C1CCCCC1 | i | i | i | i | i | i
CC1CN(c2ccc([N+](=O)[O-])c(NCCOc3ccc(Cl)cc3)c2)CC(C)N1 (stereo unspecified) | i | i | -96.7 | i | i | i
COc1ccc(C)cc1NC(=O)CCN1CCN(C/C=C/c2ccccc2)CC1 | ? | i | i | -99.1 | i | i

High-throughput results: PubChem BioAssay, National Center for Advancing Translational Sciences (NCATS)
